# Data taken from ChEMBL document CHEMBL4513141, “CO-ADD screening of NIH (USA) - Clinical Collection” (2021).
# Values joined by “and” are separate entries in the source; they are usually repeats but may differ in a detail not shown here. Identical values can stand only once. Entries with a potency or affinity are not part of this list.
# Experiments:
# Staphylococcus aureus = conditions: Concentration 20 uM, ASSAY_TEST Inhibition of Bacterial Growth, detection method Absorption (OD600), MEDIA CAMHB, plate type 384well, NBS, CORNING #3640, time 18 hr
# Escherichia coli = conditions: Concentration 20 uM, ASSAY_TEST Inhibition of Bacterial Growth, detection method Absorption (OD600), MEDIA CAMHB, plate type 384well, NBS, CORNING #3640, time 18 hr
smiles,measurement,setting,value
CN[C@@H]1[C@H](O)[C@H](NC)[C@H]2O[C@@]3(O)C(=O)C[C@@H](C)O[C@H]3O[C@@H]2[C@H]1O.Cl.Cl.Cl.O.O.O,Inhibition,Staphylococcus aureus,11.03%
same,Inhibition,Escherichia coli,29.97%
CN1C(C(=O)Nc2ccccn2)=C(O)c2ccccc2S1(=O)=O.O,Inhibition,Staphylococcus aureus,15.17%
same,Inhibition,Escherichia coli,-5.74%
Cc1cc2c(s1)Nc1ccccc1N=C2N1CCN(C)CC1 [OLANZAPINE],Inhibition,Staphylococcus aureus,9.67%
same,Inhibition,Escherichia coli,0.45%
C[C@H]1C[C@@H]2[C@H]([C@@H](O)C[C@@]3(C)[C@H]2CC[C@]3(O)C(=O)CO)[C@@]2(C)C=CC(=O)C=C12 [METHYLPREDNISOLONE],Inhibition,Staphylococcus aureus,7.4%
same,Inhibition,Escherichia coli,5%
CN1CCN(C2=Nc3cc(F)ccc3Cc3ccccc32)CC1 [FLUPERLAPINE],Inhibition,Staphylococcus aureus,14.37%
same,Inhibition,Escherichia coli,3.9%
CCCCC(=O)N(Cc1ccc(-c2ccccc2-c2nnn[nH]2)cc1)[C@H](C(=O)O)C(C)C,Inhibition,Staphylococcus aureus,14.82%
same,Inhibition,Escherichia coli,3.3%
CCc1ccc(CCOc2ccc(CC3SC(=O)NC3=O)cc2)nc1.Cl (stereo not drawn) [PIOGLITAZONE HYDROCHLORIDE],Inhibition,Staphylococcus aureus,3.82%
same,Inhibition,Escherichia coli,-0.97%
O=C1Nc2ccc(Cl)cc2[C@@](C#CC2CC2)(C(F)(F)F)O1 [EFAVIRENZ],Inhibition,Staphylococcus aureus,10.66%
same,Inhibition,Escherichia coli,-2.05%
Nc1nc(Cl)nc2c1ncn2[C@H]1C[C@H](O)[C@@H](CO)O1 [CLADRIBINE],Inhibition,Staphylococcus aureus,6.87%
same,Inhibition,Escherichia coli,14.09%
CCC(C)(C)/N=C(\NC#N)Nc1cccnc1,Inhibition,Staphylococcus aureus,1.37%
same,Inhibition,Escherichia coli,-2.42%
CC(=O)/N=c1/sc(S(N)(=O)=O)nn1C [METHAZOLAMIDE],Inhibition,Staphylococcus aureus,5.78%
same,Inhibition,Escherichia coli,3.59%
CN(C)CC[C@@H](c1ccc(Br)cc1)c1ccccn1.O=C(O)/C=C\C(=O)O [DEXBROMPHENIRAMINE MALEATE],Inhibition,Staphylococcus aureus,4.45%
same,Inhibition,Escherichia coli,5.01%
CCc1nn(CCCN2CCN(c3cccc(Cl)c3)CC2)c(=O)n1CCOc1ccccc1.Cl [NEFAZODONE HYDROCHLORIDE],Inhibition,Staphylococcus aureus,6.52%
same,Inhibition,Escherichia coli,3.73%
C=C1/C(=C\C=C2/CCC[C@]3(C)[C@@H]([C@H](C)/C=C/[C@@H](O)C4CC4)CC[C@@H]23)C[C@@H](O)C[C@@H]1O [CALCIPOTRIENE],Inhibition,Staphylococcus aureus,9.78%
same,Inhibition,Escherichia coli,4.8%
CN1CCC(=C2c3ccccc3C=Cc3ccccc32)CC1.Cl [CYPROHEPTADINE HYDROCHLORIDE],Inhibition,Staphylococcus aureus,5.98%
same,Inhibition,Escherichia coli,6.77%
CCCCN1CCCC1CNC(=O)c1cc(C#N)c2ccccc2c1OC (stereo not drawn) [NAFADOTRIDE],Inhibition,Staphylococcus aureus,6.62%
same,Inhibition,Escherichia coli,2.47%
COc1ccccc1OCC(O)COC(N)=O (stereo not drawn) [METHOCARBAMOL],Inhibition,Staphylococcus aureus,12.79%
same,Inhibition,Escherichia coli,-0.64%
CCCN[C@H]1CCc2nc(N)sc2C1 [PRAMIPEXOLE],Inhibition,Staphylococcus aureus,-18.52%
same,Inhibition,Escherichia coli,2.75%
COCC1=C(C(=O)OC(C)OC(=O)OC(C)C)N2C(=O)[C@@H](NC(=O)/C(=N\OC)c3csc(N)n3)[C@H]2SC1 (stereo partly drawn) [CEFPODOXIME PROXETIL],Inhibition,Staphylococcus aureus,-13.09%
same,Inhibition,Escherichia coli,5.31%
CC(Oc1c(Cl)cccc1Cl)C1=NCCN1.Cl (stereo not drawn) [LOFEXIDINE HYDROCHLORIDE],Inhibition,Staphylococcus aureus,7.96%
same,Inhibition,Escherichia coli,0.12%
CNC(=C[N+](=O)[O-])NCCSCc1ccc(CN(C)C)o1.Cl [RANITIDINE HYDROCHLORIDE],Inhibition,Staphylococcus aureus,-17.46%
same,Inhibition,Escherichia coli,4.52%
CC(C)Oc1ccc2c(=O)c(-c3ccccc3)coc2c1 [IPRIFLAVONE],Inhibition,Staphylococcus aureus,16.93%
same,Inhibition,Escherichia coli,5.9%
Cl.Cn1c(NCCN(CCO)CCCc2ccc([N+](=O)[O-])cc2)cc(=O)n(C)c1=O,Inhibition,Staphylococcus aureus,-11.53%
same,Inhibition,Escherichia coli,3.31%
Cl.O=c1n(CCCN2CCN(c3cccc(Cl)c3)CC2)nc2ccccn12 [TRAZODONE HYDROCHLORIDE],Inhibition,Staphylococcus aureus,11.44%
same,Inhibition,Escherichia coli,0.18%
Cc1ccc(S(=O)(=O)NC(=O)NN2CCCCCC2)cc1 [TOLAZAMIDE],Inhibition,Staphylococcus aureus,2.29%
same,Inhibition,Escherichia coli,-1.66%
CN1CCCC(n2nc(Cc3ccc(Cl)cc3)c3ccccc3c2=O)CC1.Cl (stereo not drawn) [AZELASTINE HYDROCHLORIDE],Inhibition,Staphylococcus aureus,-20.95%
same,Inhibition,Escherichia coli,3.65%
Cc1cn([C@H]2C=C[C@@H](CO)O2)c(=O)[nH]c1=O [STAVUDINE],Inhibition,Staphylococcus aureus,17.22%
same,Inhibition,Escherichia coli,4.38%
CCCc1c(OCCCCc2nnn[nH]2)ccc(C(C)=O)c1O [TOMELUKAST],Inhibition,Staphylococcus aureus,5.76%
same,Inhibition,Escherichia coli,7.84%
Cc1ccccc1C(OCCN(C)C)c1ccccc1.Cl (stereo not drawn) [ORPHENADRINE HYDROCHLORIDE],Inhibition,Staphylococcus aureus,13.17%
same,Inhibition,Escherichia coli,-1.64%
CN(C)CCCN1c2ccccc2CCc2ccccc21.Cl [IMIPRAMINE HYDROCHLORIDE],Inhibition,Staphylococcus aureus,8.95%
same,Inhibition,Escherichia coli,-1.44%
CN1CCN(CCCN2c3ccccc3Sc3ccc(Cl)cc32)CC1.O=C(O)/C=C\C(=O)O.O=C(O)/C=C\C(=O)O [PROCHLORPERAZINE MALEATE],Inhibition,Staphylococcus aureus,13.38%
same,Inhibition,Escherichia coli,1.77%
Cl.O=C1CN2Cc3c(ccc(Cl)c3Cl)N=C2N1 [ANAGRELIDE HYDROCHLORIDE],Inhibition,Staphylococcus aureus,11.06%
same,Inhibition,Escherichia coli,7.21%
COc1cc(C(=O)NS(=O)(=O)c2ccccc2C)ccc1Cc1cn(C)c2ccc(NC(=O)OC3CCCC3)cc12 [ZAFIRLUKAST],Inhibition,Staphylococcus aureus,36.84%
same,Inhibition,Escherichia coli,4.93%
O=S(=O)([O-])CCS.[Na+] [MESNA],Inhibition,Staphylococcus aureus,2.58%
same,Inhibition,Escherichia coli,-2.71%
Nc1nc2c(ncn2COCCO)c(=O)[nH]1 [ACYCLOVIR],Inhibition,Staphylococcus aureus,-22.02%
same,Inhibition,Escherichia coli,4.79%
CC(C)(C)NCC(O)c1ccc(O)c(CO)c1.CC(C)(C)NCC(O)c1ccc(O)c(CO)c1.O=S(=O)(O)O (stereo not drawn) [ALBUTEROL SULFATE],Inhibition,Staphylococcus aureus,8.55%
same,Inhibition,Escherichia coli,5.03%
CN(C)c1nc(N(C)C)nc(N(C)C)n1 [ALTRETAMINE],Inhibition,Staphylococcus aureus,15.78%
same,Inhibition,Escherichia coli,-2.16%
CC[C@H](C)C(=O)O[C@H]1CCC=C2C=C[C@H](C)[C@H](CC[C@@H]3C[C@@H](O)CC(=O)O3)[C@H]21 [MEVASTATIN],Inhibition,Staphylococcus aureus,-0.69%
same,Inhibition,Escherichia coli,8.43%
CC(C)(C)NC[C@H](O)COc1nsnc1N1CCOCC1.O=C(O)/C=C\C(=O)O [TIMOLOL MALEATE],Inhibition,Staphylococcus aureus,2.99%
same,Inhibition,Escherichia coli,1.71%
CC(C)NCC(O)COc1ccc(CC(N)=O)cc1 (stereo not drawn) [ATENOLOL],Inhibition,Staphylococcus aureus,9.69%
same,Inhibition,Escherichia coli,2.4%
CC#C[C@]1(O)CC[C@H]2[C@@H]3CCC4=CC(=O)CCC4=C3[C@@H](c3ccc(N(C)C)cc3)C[C@@]21C [MIFEPRISTONE],Inhibition,Staphylococcus aureus,11.2%
same,Inhibition,Escherichia coli,-7.81%
CNNCc1ccc(C(=O)NC(C)C)cc1.Cl [PROCARBAZINE HYDROCHLORIDE],Inhibition,Staphylococcus aureus,12.92%
same,Inhibition,Escherichia coli,-2.72%
CCCSc1ccc2[nH]c(NC(=O)OC)nc2c1 [ALBENDAZOLE],Inhibition,Staphylococcus aureus,3.05%
same,Inhibition,Escherichia coli,1.87%
CC1(C)O[C@@H]2C[C@H]3[C@@H]4CCC5=CC(=O)C=C[C@]5(C)[C@@]4(F)[C@@H](O)C[C@]3(C)[C@]2(C(=O)CO)O1 [TRIAMCINOLONE ACETONIDE],Inhibition,Staphylococcus aureus,7.65%
same,Inhibition,Escherichia coli,3.69%
O=C(O)COCCN1CCN(C(c2ccccc2)c2ccc(Cl)cc2)CC1 (stereo not drawn) [CETIRIZINE],Inhibition,Staphylococcus aureus,14.64%
same,Inhibition,Escherichia coli,-0.91%
Cc1cccc(Nc2ccccc2C(=O)O)c1C [MEFENAMIC ACID],Inhibition,Staphylococcus aureus,15.6%
same,Inhibition,Escherichia coli,6.03%
CN1CCCCC1CCN1c2ccccc2Sc2ccc([S+](C)[O-])cc21.O=S(=O)(O)c1ccccc1 (stereo not drawn) [MESORIDAZINE BESYLATE],Inhibition,Staphylococcus aureus,-15.92%
same,Inhibition,Escherichia coli,4.24%
CNCCCC12CCC(c3ccccc31)c1ccccc12.Cl [MAPROTILINE HYDROCHLORIDE],Inhibition,Staphylococcus aureus,15.07%
same,Inhibition,Escherichia coli,6.19%
Cc1nccn1CC1CCc2c(c3ccccc3n2C)C1=O (stereo not drawn) [ONDANSETRON],Inhibition,Staphylococcus aureus,4.05%
same,Inhibition,Escherichia coli,7.33%
COc1cc2nc(N3CCN(C(=O)C4COc5ccccc5O4)CC3)nc(N)c2cc1OC (stereo not drawn) [DOXAZOSIN],Inhibition,Staphylococcus aureus,8.23%
same,Inhibition,Escherichia coli,5.29%
Cl.Nc1nc2ccc(OC(F)(F)F)cc2s1,Inhibition,Staphylococcus aureus,13.98%
same,Inhibition,Escherichia coli,2.43%
CN1CCc2cc(Cl)c(O)cc2[C@@H](c2ccccc2)C1.Cl,Inhibition,Staphylococcus aureus,10.41%
same,Inhibition,Escherichia coli,0.35%
C[C@@H]1C[C@H]2[C@@H]3CCC4=CC(=O)C=C[C@]4(C)[C@@]3(F)[C@@H](O)C[C@]2(C)[C@@]1(O)C(=O)CO [DEXAMETHASONE],Inhibition,Staphylococcus aureus; 20 µM,-14.23% and -13.77%
same,Inhibition,Escherichia coli; 20 µM,5.83% and 4.46%
C[C@H]1O[C@@H](O[C@H]2[C@@H](O)C[C@H](O[C@H]3[C@@H](O)C[C@H](O[C@H]4CC[C@@]5(C)[C@H](CC[C@@H]6[C@@H]5C[C@@H](O)[C@]5(C)C(C7=CC(=O)OC7)CC[C@]65O)C4)O[C@@H]3C)O[C@@H]2C)C[C@H](O)[C@@H]1O (stereo partly drawn),Inhibition,Staphylococcus aureus,15.53%
same,Inhibition,Escherichia coli,-7.29%
CS(=O)(=O)O.Oc1ccc(C2CNCCc3c2cc(O)c(O)c3Cl)cc1 (stereo not drawn) [FENOLDOPAM MESYLATE],Inhibition,Staphylococcus aureus,13.63%
same,Inhibition,Escherichia coli,-0.49%
CC(N)C12CC3CC(CC(C3)C1)C2.Cl (stereo not drawn) [RIMANTADINE HYDROCHLORIDE],Inhibition,Staphylococcus aureus,6.08%
same,Inhibition,Escherichia coli,-3.07%
CCOc1cc(N)c(Cl)cc1C(=O)NCC1CN(Cc2ccc(F)cc2)CCO1.O=C(O)CC(O)(CC(=O)O)C(=O)O (stereo not drawn) [MOSAPRIDE CITRATE],Inhibition,Staphylococcus aureus,10.04%
same,Inhibition,Escherichia coli,3.47%
Cc1sc(N)c(C(=O)c2cccc(C(F)(F)F)c2)c1C,Inhibition,Staphylococcus aureus,5.2%
same,Inhibition,Escherichia coli,-1.03%
CCN1CC(CCN2CCOCC2)C(c2ccccc2)(c2ccccc2)C1=O.Cl (stereo not drawn),Inhibition,Staphylococcus aureus,-18.77%
same,Inhibition,Escherichia coli,2.66%
